Among the data in PubChem BioAssay (NCI) are growth values, retold here.

What all share (experiment): NCI-60 one-dose screen, 48 h (100 = growth as untreated, 0 = no growth, -100 = all killed)
Common to all, as to conditions: 10 µM unless noted

Assay [1] has as its system NCI-H23 lung.
In assay [2] the test system is NCI-H226 lung.
Assay [3] has as its system NCI-H322M lung.
For assay [4], the system named is HOP-62 NSCLC.
The test system of assay [5] is NCI-H460 lung.
The subject of assay [6] is HOP-92 NSCLC.
Assay [7] deals with NCI-H522 lung.
Assay [8] deals with A549/ATCC NSCLC.
In assay [9] the test system is 786-0 renal.
Assay [10] deals with COLO 205 colon.
In assay [11] the test system is DU-145 prostate.
Assay [12] relates to K-562 leukemia.
The subject of assay [13] is MALME-3M melanoma.
For assay [14], the system named is MDA-MB-231 breast.
Assay [15] relates to RXF 393 renal.
Assay [16] relates to SF-268 CNS.
For assay [17], the system named is SF-295 CNS.
The test system of assay [18] is SF-539 CNS.
Assay [19] relates to UACC-257 melanoma.
In assay [20] the test system is M14 melanoma.

“And” between values parts separate entries of the source, which are not always exact repeats. Equal values may be shown once. The panel holds about 83,000 compounds, 20% with a hit somewhere; the sample as a whole holds those more often.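 Testing used 96-well plates and a 48-hour single-concentration exposure. Example: -40 means 40% of the starting cells died.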 The source made the active and inactive calls. The calls were made as follows: active = growth percent below 10; inactive = the rest.

Take `CN(C)c1ccc([N+](=O)[O-])c([N+](=O)[O-])c1`: the growth in assay [1] was 109% (inactive) and 96.9% (inactive); in assay [2], 113% (inactive) and 105% (inactive); in [3], 111% (inactive) and 101% (inactive); in assay [4], 113% (inactive) and 122% (inactive); in assay [5], 110% (inactive) and 109% (inactive); in assay [6], 101% (inactive) and 104% (inactive). The growth was -70.3% (active) and 64.7% (inactive) in assay [7]; 101% (inactive) and 88.3% (inactive) in assay [8]; 116% (inactive) and 106% (inactive) in [9]; 106% (inactive) and 122% (inactive) in assay [10]; 103% (inactive) and 113% (inactive) in [11]; 113% (inactive) and 104% (inactive) in assay [12]. Further, the growth was 100% (inactive) in assay [13]; 98.4% (inactive) and 99.1% (inactive) in [14]; 111% (inactive) and 95.3% (inactive) in [15]; 106% (inactive) and 111% (inactive) in assay [16]; 112% (inactive) and 106% (inactive) in assay [17]; 128% (inactive) and 104% (inactive) in assay [18]. Moreover, the growth in assay [19] was 95.7% (inactive) and 88.2% (inactive); in [20] it was 99.4% (inactive) and 93.7% (inactive).
`CN(C)c1ccc(N)cc1`: the growth in assay [1] is 96.6% (inactive) and 10.7% (inactive); in assay [2], 101% (inactive) and 82.3% (inactive); in assay [3], 95.3% (inactive) and 111% (inactive); in assay [4], 93.7% (inactive) and 47.1% (inactive); in assay [5], 103% (inactive) and 54.2% (inactive); in [6], 98.1% (inactive) and 41.6% (inactive). The growth was 85.1% (inactive) in assay [7]; 97.2% (inactive) and 33.1% (inactive) in assay [8]; 109% (inactive) in [9]; 103% (inactive) and 43.1% (inactive) in assay [10]; 113% (inactive) and 58.4% (inactive) in assay [11]; 83.7% (inactive) and 44.9% (inactive) in [12]. The growth was 115% (inactive) and 95.7% (inactive) in assay [13]; 88% (inactive) and 58.6% (inactive) in [14]; 109% (inactive) and 84.7% (inactive) in assay [15]; 97.9% (inactive) and 65.8% (inactive) in assay [16]; 110% (inactive) and 59.9% (inactive) in [17]; 104% (inactive) and 67% (inactive) in assay [18]. The growth in assay [19] is 92.5% (inactive) and 4.45% (active); in assay [20] it was 101% (inactive).
As to `C[C@]12CC[C@H]3[C@@H](CC=C4c5nc(N)sc5CC[C@@]43C)[C@@H]1CC[C@@H]2O`, the growth is 98.4% (inactive) in [1]; 97.1% (inactive) in assay [2]; 108% (inactive) in [3]; 100% (inactive) in assay [4]; 96% (inactive) in assay [5]; 105% (inactive) in [6]. The growth in assay [7] was 89.7% (inactive); in assay [8], 94.5% (inactive); in assay [9], 100% (inactive); in assay [10], 113% (inactive); in [11], 103% (inactive); in assay [12], 95.2% (inactive). The growth was 107% (inactive) in assay [13]; 111% (inactive) in [14]; 99.4% (inactive) in assay [15]; 97.1% (inactive) in assay [16]; 100% (inactive) in assay [17]; 98.5% (inactive) in [18]. The growth in [19] is 92.6% (inactive); in assay [20], 98.7% (inactive).
On to `CSc1cc(/C=C(\C)[C@@H]2C[C@@H]3O[C@]3(C)CCC[C@H](C)[C@H](O)[C@@H](C)C(=O)C(C)(C)[C@@H](O)CC(=O)O2)n(CCNC(=O)OC(C)(C)C)n1`, for which the growth in assay [1] was 61.4% (inactive); in assay [2], 82.7% (inactive); in [3], 77.2% (inactive); in assay [4], 68.7% (inactive); in assay [5] it was 29.6% (inactive); in [6], 70.3% (inactive). In addition, the growth is 63.1% (inactive) in assay [7]; 55.2% (inactive) in assay [8]; 66.6% (inactive) in [9]; 30.5% (inactive) in [10]; 58% (inactive) in assay [11]; 36.4% (inactive) in assay [12]. For the same compound, the growth in assay [13] is 78.7% (inactive); in assay [14], 63.8% (inactive); in assay [15] it was 63.6% (inactive); in assay [16] it was 70.6% (inactive); in [17] it was 73.5% (inactive); in [18] it was 54% (inactive). Besides, the growth is 91.9% (inactive) in assay [19] and 56.7% (inactive) in assay [20].
Regarding `CCC1(CCSC#N)C(=O)NC(=O)NC1=O`, the growth in assay [1] is 91.5% (inactive); in assay [2], 104% (inactive); in assay [3], 97.9% (inactive); in assay [4], 94.9% (inactive); in [5], 107% (inactive); in assay [6], 85.8% (inactive). Also, the growth was 109% (inactive) in assay [7]; 106% (inactive) in [8]; 93.5% (inactive) in [9]; 108% (inactive) in [10]; 106% (inactive) in [11]; 86.5% (inactive) in [12]. Besides, the growth is 86.2% (inactive) in [13]; 106% (inactive) in [14]; 117% (inactive) in assay [15]; 97.2% (inactive) in assay [16]; 100% (inactive) in assay [17]; 94.9% (inactive) in [18]. The growth in assay [19] was 98.9% (inactive); in assay [20], 94.6% (inactive).
Consider `COC1C(O)CC(OC2CC(Oc3cc4cc5c(c(O)c4c(O)c3C)C(=O)[C@@H](OC3CC(OC4CC(OC6CC(C)(O)C(OC(C)=O)C(C)O6)C(O)C(C)O4)C(O)C(C)O3)[C@H]([C@H](OC)C(=O)[C@@H](O)[C@@H](C)O)C5)OC(C)C2OC(C)=O)OC1C` (stereo not given in full), for which the growth in [1] was -44.1% (active); in assay [2], -10.6% (active); in assay [3], -2.53% (active); in [4] it was -11.7% (active); in assay [5] it was -25.7% (active); in [6], -19.7% (active). In addition, the growth in [7] was -50.6% (active); in [8] it was -64.2% (active); in assay [9], 1.26% (active); in assay [10], -57.6% (active); in assay [11], -18.3% (active); in assay [12], -14.9% (active). In addition, the growth in [13] is -91.6% (active); in assay [14], -8.36% (active); in assay [15] it was -49.6% (active); in assay [16], -10.5% (active); in assay [17], -16.2% (active); in assay [18], -73.9% (active). In addition, the figures for the growth in [19] and in [20] were -31.7% (active) and -86.3% (active), respectively.
